We go through 35 compounds from PubChem BioAssay.

In one test the target is Torsin-1A (Homo sapiens) (UniProt O14656). Description: small-molecule binders of mutant TOR1A in lysate, primary screen, cell lysate, small-molecule microarray, COS7 lysate, 635/667 nm fluorescence (AID 1150).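 Further: score pools 667 nm emission and signal to noise measuring lysate protein binding.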 The conditions noted are these: COS7 hTOR1A mutant lysate, 635 nm fluorescence, higher = more signal.
Sequence of Torsin-1A (Homo sapiens) (O14656 whole entry, looked up): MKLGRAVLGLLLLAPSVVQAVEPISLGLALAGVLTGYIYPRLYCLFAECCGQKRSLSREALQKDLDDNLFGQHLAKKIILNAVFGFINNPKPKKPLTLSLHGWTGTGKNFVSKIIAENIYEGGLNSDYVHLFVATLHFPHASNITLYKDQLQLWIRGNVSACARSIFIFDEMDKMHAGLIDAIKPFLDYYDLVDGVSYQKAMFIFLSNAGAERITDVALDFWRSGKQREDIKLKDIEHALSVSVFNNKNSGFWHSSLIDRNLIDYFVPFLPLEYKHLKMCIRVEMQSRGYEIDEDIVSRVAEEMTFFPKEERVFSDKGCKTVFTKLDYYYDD
For the compound `COC(=O)c1c(CC[C@@H](CO)NC(=O)N[C@@H](Cc2ccccc2)Cn2cc(-c3cncn3C)nn2)oc(C(C)=O)c1C(=O)OC`, the composite z-score was found to be 1.26.

In turn, `O=C1O[C@@H](c2ccccc2)[C@@H](c2ccccc2)N2[C@@H](c3ccc(O)cc3)[C@]3(C(=O)Nc4ccc(C#CC5=CCCCC5)cc43)[C@@H](C(=O)N3CCCCCCC3)[C@H]12` came in with a composite z-score of 0.772.

In turn, `COC(=O)C1=CC(CCCO)=CC(C2CC2)N(Cc2cccc(OC(F)(F)F)c2)C=C1C(=O)OC` (stereo not drawn) registered a composite z-score of 0.497.

Compound `COCCOC(=O)N1C(=O)[C@@]2(c3cc(C#CCC(C(=O)OC)C(=O)OC)ccc31)[C@H](C(=O)N1CCCCCCC1)[C@H]1C(=O)O[C@H](c3ccccc3)[C@H](c3ccccc3)N1[C@@H]2c1ccccc1OCCO` registered a composite z-score of 1.23.

For the compound `COCCOC(=O)N1C(=O)[C@@]2(c3cc(C#CCCO)ccc31)[C@H](c1ccccc1OCCO)N1[C@H](c3ccccc3)[C@H](c3ccccc3)OC(=O)[C@H]1[C@@H]2C(=O)N1CCc2cc(OC)c(OC)cc2C1`, the composite z-score is 1.18.

On to `COC(=O)[C@@H]1N=C(c2ccc(OCCCO)cc2)O[C@@H]1c1ccccc1CN=[N+]=[N-]`, for which the composite z-score was -0.938.

Take `COC(=O)[C@H](Cc1ccc(O)cc1)N1CC2=CCCC=C[C@@H]2[C@H]1[C@H](O)Cc1ccccc1`: the composite z-score was -0.0258.

`C=CC[C@@]1(C(=O)N(C)C)N=C(c2ccc(OCCCO)cc2)O[C@@H]1c1ccccc1`: the composite z-score was determined as 0.571.

The test system of another test is Sonic hedgehog protein (Shh). Nature of the test: small-molecule binders of Shh protein, primary screen, biochemical, small-molecule microarray, 635/667 nm fluorescence (AID 1151).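 Further: Shh protein binding to compounds spotted on small-molecule microarray slides; score combines spot fluorescence intensity with signal-to-noise across triplicate slides.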 The following applies: small-molecule microarray binding, 635 nm fluorescence; higher = more signal.
Take `CO[C@H]1O[C@H](CO)[C@@H](OC(=O)Nc2ccccc2)[C@@H]2OC(=O)[C@H](Cc3ccccc3)C/C=C/C[C@@H](Cc3ccccc3)C(=O)O[C@@H]12`: the composite z-score came to 1.62.

`CCCCC(=C=CC[C@@H](O)c1ccc(OCCO)cc1)C[C@@H](O)c1ccccn1` came in with a composite z-score of 1.48.

Consider `C=CCC(OC(C)=O)[C@@H]1[C@@H](N(Cc2cccc3ccccc23)C(=O)c2ccc(-c3ccccc3)cc2)c2cc(OCCCO)ccc2N1C(=O)c1ccc2ccccc2n1` (stereo partly drawn), for which the composite z-score turned out to be 0.664.

With `COCCOC(=O)N1C(=O)[C@@]2(c3cc(C#CC4(O)CCCCCC4)ccc31)[C@H](c1ccc(OCCO)cc1)N1[C@H](c3ccccc3)[C@H](c3ccccc3)OC(=O)[C@H]1[C@@H]2C(N)=O`, the composite z-score was 1.33.

As for `COc1ccc([Si](C)(C)[C@H]2[C@H](CCO)O[C@@]3(C(=O)N(Cc4ccc(N5CCOC5=O)cc4)c4ccccc43)[C@@H]2C)cc1`, the composite z-score amounted to 0.397.

As for `Cc1c(-c2ccc(-c3ccc(Cl)c(Cl)c3)o2)nc(-c2ccccc2)c2c1CO[Si]2(C(C)C)C(C)C`, the composite z-score amounted to 0.426.

The compound `O=C1OCCC=C[C@H]2OC34C=CCN(CCN5CCOCC5)C(=O)[C@H]3N(CCCO)C(=O)[C@@H]4C12` (stereo partly drawn) returned a composite z-score of 0.243.

On to `COC(=O)[C@@]1(Cc2ccc(F)cc2)[C@H]2c3cc(C(=O)N(C)C)n(CCO)c3C[C@H]2CN1C(=O)c1ccccc1`, for which the composite z-score was -0.653.

With `CC(C)C[C@H]1NC(=O)[C@@H](C)NC(=O)[C@@]23C(=O)N[C@@H](Cc4ccccc4)C2[C@H](C)[C@@]2(C)O[C@H]2C3/C=C/C/C=C\CNC1=O` (stereo partly drawn), the composite z-score is 1.41.

With `N#Cc1ccc(C(O)C2C=CC3C(=O)N(c4ccccc4)C(=O)C3N2Nc2ccc([N+](=O)[O-])cc2)cc1` (stereo not drawn), the composite z-score was -0.51.

In turn, `CN(C)CCCC[C@@H]1NC(=O)[C@@H]2C[C@H](C(=O)NCc3ccc(F)cc3)[C@H](c3ccc(O)cc3)N2C1=O` gave a composite z-score of 2.28.

Take `CC(=O)c1ccc(C(O)C2C=CC3C(=O)N(C)C(=O)C3N2NC(=O)OC(C)(C)C)cc1` (stereo not drawn): the composite z-score was -0.0538.

Consider `CO[C@H]1O[C@H](CO)[C@@H](OC(=O)Nc2ccc3c(c2)OCO3)[C@@H]2OC(=O)[C@@H](Cc3ccccc3)C/C=C/C[C@H](Cc3ccccc3)C(=O)O[C@@H]12`, for which the composite z-score came out at 1.32.

Consider `O=C1NC(=O)C2C1C=CC(C(O)c1cccc(O)c1)N2Nc1ccc(Cl)cc1Cl` (stereo not drawn), for which the composite z-score is -1.14.

Consider `Cc1ccc(S[C@]2(C(=O)NCCCN(C)C)CC(=O)N(Cc3ccccc3Cl)[C@@H]2c2ccc(CO)cc2I)cc1`, for which the composite z-score was -0.995.

`O=c1cccc(-c2ccccc2C(F)(F)F)o1` returned a composite z-score of -0.999.

`COCCOC(=O)N1C(=O)[C@@]2(c3cc(C#CCC(C(=O)OC)C(=O)OC)ccc31)[C@H](c1ccc(OCCO)cc1)N1[C@H](c3ccccc3)[C@H](c3ccccc3)OC(=O)[C@H]1[C@@H]2C(=O)N1CCCCCCC1` came in with a composite z-score of 1.58.

`C[C@H]1NC(=O)C([C@@H](C)OCc2ccccc2)NC(=O)[C@@]23C(=O)N[C@@H](Cc4ccccc4)C2[C@H](C)[C@@]2(C)O[C@H]2C3/C=C/C/C=C\CNC1=O` (stereo partly drawn) showed a composite z-score of 0.551.

Consider `COCC(=C=CC[C@@H](O)c1cccc(OCCO)c1)C[C@@H](O)COCc1ccccc1`, for which the composite z-score was found to be 0.436.

Compound `C=C(CCCC)C(=O)CC[C@H](OC(C)=O)c1ccccc1OCCO` returned a composite z-score of 1.42.

With `CCC[C@@H]1C=C(C(=O)OCC)[C@H](c2ccccc2)N1S(=O)(=O)c1ccc(C)cc1`, the composite z-score was 0.203.

`COCCOC(=O)N1C(=O)[C@@]2(c3cc(C#CC4(O)CCCCCC4)ccc31)[C@H](C(=O)N1CCc3cc(OC)c(OC)cc3C1)[C@H]1C(=O)O[C@H](c3ccccc3)[C@H](c3ccccc3)N1[C@@H]2c1ccc(O)cc1` yielded a composite z-score of 0.774.

Consider `Cc1ccc(F)cc1S(=O)(=O)N[C@@H]1CCN(Cc2ccc3c(c2)OCO3)C1`, for which the composite z-score was -0.0547.

Consider `COCCOC(=O)N1C(=O)[C@@]2(c3cc(C#CC4(O)CCCCCC4)ccc31)[C@H](c1ccc(OCCO)cc1)N1[C@H](c3ccccc3)[C@H](c3ccccc3)OC(=O)[C@H]1[C@@H]2C(=O)N1CCCCCCC1`, for which the composite z-score turned out to be 2.

For `CC(c1ccccc1)C(O)C1C=CC2C(=O)N(c3ccccc3)C(=O)C2N1Nc1ccc(C#N)cc1` (stereo not drawn), the composite z-score was found to be 1.18.

In turn, `COC(=O)C(CC#Cc1ccc2c(c1)[C@]1(C(=O)N2)[C@H](c2ccc(O)cc2)N2[C@H](c3ccccc3)[C@H](c3ccccc3)OC(=O)[C@H]2[C@@H]1C(=O)N1CCc2cc(OC)c(OC)cc2C1)C(=O)OC` showed a composite z-score of 1.31.

On to `C[N+](C)(C)CCCCCCNC(=O)[C@H]1C[C@H]2C(=O)NCC(=O)N2[C@H]1c1cccc(OCCO)c1`, for which the composite z-score amounted to 2.17.

Turning to `COC(=O)c1c(CC[C@@H](CO)NC(=O)N[C@@H](Cc2ccccc2)Cn2cc(-c3cncn3C)nn2)oc(C(C)=O)c1C(=O)OC`, the composite z-score worked out at 1.75.

The compound `O=C1O[C@@H](c2ccccc2)[C@@H](c2ccccc2)N2[C@@H](c3ccc(O)cc3)[C@]3(C(=O)Nc4ccc(C#CC5=CCCCC5)cc43)[C@@H](C(=O)N3CCCCCCC3)[C@H]12` returned a composite z-score of 1.95.

`COC(=O)C1=CC(CCCO)=CC(C2CC2)N(Cc2cccc(OC(F)(F)F)c2)C=C1C(=O)OC` (stereo not drawn) showed a composite z-score of -0.153.

As to `COCCOC(=O)N1C(=O)[C@@]2(c3cc(C#CCC(C(=O)OC)C(=O)OC)ccc31)[C@H](C(=O)N1CCCCCCC1)[C@H]1C(=O)O[C@H](c3ccccc3)[C@H](c3ccccc3)N1[C@@H]2c1ccccc1OCCO`, the composite z-score came out at 2.06.

`COCCOC(=O)N1C(=O)[C@@]2(c3cc(C#CCCO)ccc31)[C@H](c1ccccc1OCCO)N1[C@H](c3ccccc3)[C@H](c3ccccc3)OC(=O)[C@H]1[C@@H]2C(=O)N1CCc2cc(OC)c(OC)cc2C1`: the composite z-score is 1.2.

Compound `COC(=O)[C@@H]1N=C(c2ccc(OCCCO)cc2)O[C@@H]1c1ccccc1CN=[N+]=[N-]` displayed a composite z-score of 0.0121.

`COC(=O)[C@H](Cc1ccc(O)cc1)N1CC2=CCCC=C[C@@H]2[C@H]1[C@H](O)Cc1ccccc1` showed a composite z-score of 0.33.

In turn, `C=CC[C@@]1(C(=O)N(C)C)N=C(c2ccc(OCCCO)cc2)O[C@@H]1c1ccccc1` returned a composite z-score of -0.0763.
